# Compound activity as filed in PubChem.
# IL-1B inflam inh: qHTS for Inhibitors of Inflammasome Signaling: IL-1-beta AlphaLISA Primary Screen; THP-1 LPS/ATP IL-1B secretion, AlphaLISA, 16 h; active compounds read low; AID 743279, 2014; 360,000 compounds, 4.7% hits; activity change, % at 57.5 µM; in the data active = activity change below about -50%; inconclusive = mostly about -30% to -49%
#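 Secreted IL-1B measured by AlphaLISA bead assay after 16 h compound exposure of THP-1 cells; compounds (final up to 57.5 uM) added 1 h before LPS (250 ng/mL) and ATP (1.25 mM) stimulation; lower signal means less secretion.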
# TDP1 cell noCPT: qHTS for Inhibitors of human tyrosyl-DNA phosphodiesterase 1 (TDP1): qHTS in cells in absence of CPT; DT40 Tdp1-/- hTDP1 cells, no CPT, ATP luminescence, 48 h; Potency, µM (doses to about 46.2 µM), usual class: inhibitors; 420,000 compounds, 15% hits; also: nearly all actives have a fitted effect of over 55% in size
#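 Camptothecin absent (DMSO only). Human TDP1-complemented DT40 knockout cells, 400 cells/well, 37 °C for minimum 48 hr; ATP measured via CellTiter-Glo, 30 min dark incubation, luminescence.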
# DRD3 antagonist: qHTS of D3 Dopamine Receptor Antagonist: qHTS; D3R cells, DiscoveRx beta-arrestin luminescence, antagonist mode; active compounds read low; max response, negative = inhibition, %; 360,000 compounds, 2.5% hits; in the data active = max response below about -50%; inconclusive = no clear call, values can overlap the other calls
# Target sequence (P35462 whole entry, looked up): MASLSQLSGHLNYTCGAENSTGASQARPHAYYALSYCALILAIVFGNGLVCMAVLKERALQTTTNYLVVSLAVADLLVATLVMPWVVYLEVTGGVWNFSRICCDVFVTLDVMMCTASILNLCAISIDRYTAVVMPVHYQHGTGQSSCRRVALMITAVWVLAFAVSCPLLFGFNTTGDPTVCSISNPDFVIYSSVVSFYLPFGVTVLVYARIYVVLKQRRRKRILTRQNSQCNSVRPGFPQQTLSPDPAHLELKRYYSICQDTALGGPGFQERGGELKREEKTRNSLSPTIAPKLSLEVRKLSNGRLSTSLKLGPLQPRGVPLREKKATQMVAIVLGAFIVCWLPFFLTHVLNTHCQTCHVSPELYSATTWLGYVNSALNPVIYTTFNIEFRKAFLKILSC
#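 Cells expressing the human receptor were seeded at 1500 cells/well, incubated overnight at 37 degrees C in 5% CO2, then exposed to library compounds with dopamine controls for 90 minutes at 37 degrees C before luminescent detection.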
# DRD3 agonist: qHTS of D3 Dopamine Receptor Agonist: qHTS | D(3) dopamine receptor (Homo sapiens), P35462 | D3R DiscoveRx beta-arrestin cells, luminescence, 90 min | max activation, % | 410,000 compounds, 0.58% hits; in the data active = max activation above about 30%
#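 Agonist mode: compounds and dopamine controls were applied to plated cells for 90 min at 37 degrees C after an overnight attachment at 1500 cells/well. Luminescent read-out followed 30 - 60 minutes at room temperature with DiscoveRx detection reagent.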
# DT40 TDP1 CPT: qHTS for Inhibitors of human tyrosyl-DNA phosphodiesterase 1 (TDP1): qHTS in cells in presence of CPT; chicken DT40 Tdp1-/-;hTDP1 cells + 20 nM CPT, ATP luminescence, 48 h; Potency, µM (series often up to 46.2 µM), most hits filed as inhibitors; 420,000 compounds, 12% hits; AID 686979, 2013; also: nearly all actives have a fitted effect of over 55% in size
#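 Chicken DT40 Tdp1-/- cells complemented with human TDP1, 400 cells/well, exposed to compounds plus 20 nM camptothecin for at least 48 h at 37 C; viability read as ATP content by CellTiter-Glo luminescence.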
# ClpP mod: qHTS Assay for Activators of ClpP | ATP-dependent Clp protease proteolytic subunit (Bacillus subtilis (strain 168)), P80244 | purified B. subtilis ClpP, FRET peptide cleavage, 20 min | Potency, µM (highest dose often 57.5 µM) | 340,000 compounds, 1.9% hits | AID 651965, 2013; active = well fitted falling curve with a large enough effect; inconclusive = small, poorly fitted or top-dose-only effect; inactive = no such curve, though single readings can be large or run the other way; also: the source files actives as falling curves though it sought activators and does not explain the sign; nearly all actives have a fitted effect of over 65% in size
# Target sequence (P80244 whole entry, looked up): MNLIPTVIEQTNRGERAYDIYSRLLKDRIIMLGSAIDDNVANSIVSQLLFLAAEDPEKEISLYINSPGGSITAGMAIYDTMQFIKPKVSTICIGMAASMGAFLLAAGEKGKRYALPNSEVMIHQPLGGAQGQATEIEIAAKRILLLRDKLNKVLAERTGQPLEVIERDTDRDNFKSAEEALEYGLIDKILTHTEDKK
#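 FRET quenching reversal measured ClpP activation: 10 microg/mL B. subtilis ClpP at pH 8 with the FRET-FV decapeptide, read at 430 nm after 320 nm excitation. The 20-min minus 0-min signal was scaled between DMSO/no-enzyme wells and ADEP (5.8 microM final).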
# Numbers stand for hits; 0 = inactive; ? = inconclusive; - = not tested or not shown; [ ] = another dose, or the depositor's remark. Rows were chosen to be rich in hits. Some 21% of all compounds tested hit in one or more screens of this group. Unless noted, calls follow the shape of the dose curve; as a rule, active = well fitted inhibition curve with a large enough effect; inconclusive = small, poorly fitted or top-dose-only effect; inactive = flat fitted curve, though single readings scatter.
SMILES,IL-1B inflam inh,TDP1 cell noCPT,DRD3 antagonist,DRD3 agonist,DT40 TDP1 CPT,ClpP mod
CN(CCOc1ccccc1)Cc1ccccc1,0,0,-117.2,0,?,0
CSc1nnc(CCNC(=O)c2ccc(-c3cccc(F)c3)cc2)n1-c1ccc(F)cc1,-,0,-,-,0[9.04 µM],-
Cc1ccc(Cn2c(C)c(CNCCCc3ccccc3)c(C(=O)O)c2C)cc1,-,?,-,0,?,0
Cc1cc(OCCCCCNCCO)ccc1Cl,0,16.4µM,0,0,14.6µM,0
COCCn1c(-c2ccc(SC)cc2)nc2c1c(=O)[nH]c(=O)n2CC(C)C,0,0,0,0,0,-
Cc1cccc2[nH]c3c(N4CC=C(c5ccc(F)cc5)CC4)ncnc3c12,-91.7,14.6µM,0,0,13µM,0
C[C@@H]1CN([C@H](C)CO)C(=O)Cc2cc(NS(=O)(=O)c3cn(C)cn3)ccc2O[C@H]1CN(C)S(=O)(=O)c1ccc(Cl)cc1,0,0,0,0,0,0
COc1ccc(CC(=O)NCCN2CCCC2)cc1,0,0,0,0,0,0
COC(=O)Nc1ccc(S(=O)(=O)N2CCC(Cc3ccccc3)CC2)cc1,?,21µM,0,0,?,0
Cn1nc(C(C)(C)C)cc1C(=O)N1CCCCC1c1cc(C(=O)N2CCOCC2)no1 (centres undefined),0,?,0,0,?,0
CCC1NC(=O)c2cc3ccccc3cc2-n2c1nc1cc(F)ccc1c2=O (centres undefined),0,?,0,0,0,0
COc1ccc2c(c1)OCc1c-2oc2cc(OC)ccc12,-,0,-,-,0,-
O/N=C(/c1ccccc1)c1cc2cc(Br)cc(Br)c2o1,-85,?,0,0,0,0
O=C(NCCCCNC(=O)c1cccnc1Cl)c1cccnc1Cl,0,0,0,0,0,0
COCCCN=C1NN=C(c2cc(C)n(Cc3ccco3)c2C)CS1,0,0.029µM,0,0,0.65µM,0
CC(=O)c1ccc(NC(=O)CSc2cn(CC(=O)N3CCCCCC3)c3ccccc23)cc1,-,?,-,0,?,0
O=[N+]([O-])c1ccccc1S(=O)(=O)N1CCN(c2nc(-c3cccs3)nc3ccccc23)CC1,-,?,-,-,?,0
COc1ccc2c(c1OC)C(=O)OC2Nc1nc(-c2cc3cc(Br)ccc3oc2=O)cs1 (centres undefined),-56,?,0,0,?,-
CN(C)c1ccc(N=Nc2ccccc2C(=O)OCC(=O)Nc2ccccc2C(F)(F)F)cc1,0,23.1µM,0,0,?,-
CCOC(=O)C1(CCCc2ccccc2)CCN(C(=O)c2ccoc2)CC1,0,?,0,0,0,-
Cc1ccccc1S(=O)(=O)NC1OC(=O)C(Oc2ccccc2)=C1Br (centres undefined),0,0,0,0,0,-
Cc1ccc(NC(=O)CSc2nc3[nH]ncc3c(=O)[nH]2)cc1Cl,0,0,0,0,?,-
c1csc(COc2ccccc2CNC2CCCCC2)c1,-73,?,0,0,?,0
Cc1cc(C)c(S(=O)(=O)N2CCN=C2c2ccccc2)c(C)c1,0,16.4µM,0,0,?,0
Clc1cccc(N/N=C/c2ccncc2)c1,-53,?,0,0,0,0
SMILES,IL-1B inflam inh,TDP1 cell noCPT,DRD3 antagonist,DRD3 agonist,DT40 TDP1 CPT,ClpP mod
Cc1cc(Cl)ccc1NC(=O)CCN1C(=O)NC(C)(C)C1=O,0,0,0,0,0,0
CCC(=O)c1ccccc1OCCCN1CCC(Cc2ccccc2)CC1,-89,?,-102,0,?,-
CO/N=C(/C(=O)NC1C(=O)N2C(C(=O)O)=C(COC(N)=O)CSC12)c1ccco1 (centres undefined),-,0,-,-,0,-
O=C(COc1ccccc1C(=O)Nc1cccc([N+](=O)[O-])c1)Nc1ccc(Br)cc1,-,16µM,-,-,7.9µM,0
Cn1ccc(NS(=O)(=O)c2cc(Br)ccc2Br)n1,0,0,0,0,0,0
CCc1ccc(C(=O)NCc2ccc(Cl)cc2Cl)cc1,-52.5,0,0,0,0,0
Cc1cc(C)cc(C(=O)NC(=S)Nc2ccc3c(c2)OCCO3)c1,0,?,0,0,16µM,0
Cc1nc2c(C(=O)N(C)Cc3ccccc3)c[nH]n2c(=O)c1Cc1ccc(Cl)cc1,-,?,-,0,18µM,0
COCCn1cc(C(=O)NCc2ccco2)c2c3ccccc3n(C)c2c1=O,0,?,0,0,0,-
Cc1cccc(C)c1NC(=O)CNC(=O)C(C)NC(C)c1ccccc1Br (centres undefined),0,0,0,0,0,0
Cc1ccc(CN2C(=O)CSc3ccc(C(=O)NC4CC4)cc32)cc1,0,?,0,0,0,-
Cc1cc(C)n(-c2nc3ccccc3nc2Nc2cccc(C)c2C)n1,-,0,-,0,0,0
COc1cc2sc(-c3ccc(S(C)(=O)=O)cc3)c(C(=O)NCc3ccc(C)o3)c2cc1OC,0,13µM,0,0,?,0
COc1cc(C(=O)Nc2sc3c(c2C#N)CCCC3)c(Br)c(OC)c1OC,-,3.26µM,-,0,?,0
CCCOc1ccc(C(=O)Nc2nonc2-c2ccc(OCC)cc2)cc1,-,0,-,0,0,0
O=C(Nc1sc2c(c1C(=O)O)CCC2)c1cccc(Cl)c1,0,0,0,0,0,-
CCCCOc1ccc(S(=O)(=O)Nc2ccc(-c3ccc(N4CCC(C)CC4)nn3)cc2)cc1,-,29µM,-,0,12µM,0
O=C(CCN1C(=O)C2CCCCC2C1=O)Nc1nc(-c2ccc(F)c(F)c2)cs1 (centres undefined),?,18µM,0,0,?,0
CCc1cc(C(=O)N2CCCC(C(=O)c3ccc(Oc4ccccc4)cc3)C2)n(C)n1 (centres undefined),-60.7,14.6µM,0,0,10.3µM,-
COc1ccc(-c2nc3cnc(N(C)C)nc3n(C[C@H]3CCCO3)c2=O)cc1,-,0,-,-,0,-
COc1ccc(-c2nc(S(=O)(=O)c3ccc(C)cc3)c(N3CCCC3)o2)cc1,0,0,0,0,0,0
CC(/C=N/NC(=O)c1ccncc1)=C\c1ccccc1,0,0,0,0,0,0
